# Assay: HepG2 cell viability effects, profiling panel, calcein-AM fluorescence, 48 h, basal (AID 1164)
# Settings: higher = more signal
# Also: test concentration not given here.
row,Structure (SMILES),z-score
1,CC1CC/C=C\[C@H]2OC34C=CCN(Cc5ccccc5)C(=O)[C@H]3N(CCCO)C(=O)[C@@H]4C2C(=O)O1 (stereo not given in full),-0.0453
2,C=CC(=C)[C@H]1Oc2ccccc2S(=O)(=O)N2CCC[C@@H]12,-1.23
3,COCCOC(=O)N1C(=O)[C@@]2(c3cc(C#CC4(O)CCCCCC4)ccc31)[C@H](c1ccc(OCCO)cc1)N1[C@H](c3ccccc3)[C@H](c3ccccc3)OC(=O)[C@H]1[C@@H]2C(=O)N1CCN(c2ncccn2)CC1,-0.0949
4,COc1ccc(CCNC(=O)[C@@]2(C)c3ccccc3C(=O)N(C(C)C)[C@H]2c2ccc(CO)cc2)cc1,0.779
5,CC1(C)C2C=C(C(O)C3C=CC4C(=O)NC(=O)C4N3Nc3ccc(Cl)cc3Cl)C[C@@H]1C2 (stereo not given in full),-1.8
6,O=C1N(Cc2ccccc2)c2ccccc2[C@@H]2OC(c3ccc(OCCCO)cc3)=N[C@]12CCS(=O)(=O)c1ccccc1,0.455
7,COc1cc(COC(C)=O)ccc1OC(C)=O,1.5
8,O=C(OCc1ccccc1)C1=CCC2c3[nH]c4ccccc4c3C(=O)C1N2S(=O)(=O)c1ccccc1[N+](=O)[O-] (stereo not given),-0.267
9,O=C(NC1CC1)[C@@H]1c2ccccc2C(=O)N(Cc2ccccc2Cl)[C@H]1c1ccc(CO)cc1,2.25
10,C[N+](C)(C)CCCCNC(=O)[C@H]1C[C@H]2C(=O)N3CCC[C@H]3C(=O)N2[C@H]1c1cccc(OCCO)c1,-0.545

# Assay: MM1S cell viability effects, profiling panel, calcein-AM fluorescence, 48 h, basal (AID 1165);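 also: viability of MM1S multiple myeloma cells under basal unstimulated conditions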
# Settings: higher = more signal
row,Structure (SMILES),z-score
1,CO[C@H]1O[C@H](CO)[C@@H](OC(=O)Nc2ccc(C(F)(F)F)cc2)[C@H](OC(=O)Nc2ccc3c(c2)OCO3)[C@@H]1OC(=O)Nc1ccc2c(c1)OCO2,-3.42
2,COCCOC(=O)N1C(=O)[C@@]2(c3cc(C#Cc4ccc(OC)cc4)ccc31)[C@H](c1ccc(O)cc1)N1[C@H](c3ccccc3)[C@H](c3ccccc3)OC(=O)[C@H]1[C@@H]2C(=O)N1CCc2cc(OC)c(OC)cc2C1,-0.0636
3,CCC(CC)C(O)C1C=CC2C(=O)NC(=O)C2N1Nc1ccccn1 (stereo not given),0.152
4,CN1C(=O)C2C=CC(C(O)C3CC=CCC3)N(N(c3ccccc3)c3ccccc3)C2C1=O (stereo not given),0.535
5,COc1cc2c(cc1OC)CN(C(=O)[C@H]1[C@@H]3C(=O)O[C@@H](c4ccccc4)[C@@H](c4ccccc4)N3[C@@H](c3ccc(O)cc3)[C@]13C(=O)Nc1ccc(C#CCCO)cc13)CC2,-0.233
6,CCN(CC)c1ccc(N2CC=CC34O[C@@H]5C=CCCOC(=O)C5[C@H]3C(=O)N(CCCCCCO)[C@@H]4C2=O)cc1 (stereo not given in full),1.97
7,Cc1ccc(S[C@]2(C(=O)O)CC(=O)N(C(C)C)[C@@H]2c2ccc(CO)cc2I)cc1,-2.36
8,C=CCNC(=O)[C@H]1[C@@H]2C(=O)O[C@@H](c3ccccc3)[C@@H](c3ccccc3)N2[C@@H](c2ccccc2OCCO)[C@]12C(=O)Nc1ccc(C#CCCO)cc12,-2.03
9,C=C(CC1([C@@H](NP(=O)(c2ccccc2)c2ccccc2)[C@H]2C[C@@H]2CCCC)CC1)c1ccccc1,-2.74
10,O=C1C[C@@](C(=O)NCCN2CCOCC2)(c2ccc([N+](=O)[O-])cc2)[C@@H](c2ccc(CO)cc2)N1CC12CC3CC(CC(C3)C1)C2,-3.83
11,CC(C)[Si](C#Cc1ccc(Oc2ccccc2)cc1)(O[Si](C#Cc1ccc(Oc2ccccc2)cc1)(C(C)C)C(C)C)C(C)C,-1.58
12,O=C(NCCO)C1=C[C@H](Oc2ccccc2I)[C@@H](O)[C@H](N(Cc2ccco2)C(=O)Cc2ccccc2)C1,0.426
13,COc1ccc(C#Cc2ccc3c(c2)[C@]2(C(=O)N3)[C@H](C(=O)Nc3nc4ccccc4s3)[C@H]3C(=O)O[C@H](c4ccccc4)[C@H](c4ccccc4)N3[C@@H]2c2ccc(O)cc2)cc1,-0.561
14,C=CCOC(=O)[C@H]1[C@@H]2C(=O)O[C@@H](c3ccccc3)[C@@H](c3ccccc3)N2[C@@H](c2ccc(OCCOC(=O)[C@@H]3C[C@@H]4C(=O)N[C@@H](CCCCNC(C)=O)C(=O)N4[C@@H]3c3ccc(O)cc3)cc2)[C@]12C(=O)Nc1ccccc12,-0.0774
15,COC(=O)[C@H](Cc1ccccc1)N[C@@H](/C=C/C1CC1)[C@H](O)Cc1ccccc1,-0.608
16,CC(C)N1C(=O)[C@@]2(Cc3ccccc31)c1ccccc1C(=O)N(Cc1ccccc1Cl)[C@H]2c1ccc(CO)cc1,-1.58
17,COC(=O)c1c(CC[C@@H](CO)NC(=O)NCCn2cc(C3(O)CCCC3)nn2)oc(C(C)=O)c1C(=O)OC,0.454
18,Cc1ccc(S[C@]2(C(=O)NCCCN(C)C)CC(=O)N(Cc3cc(C(F)(F)F)cc(C(F)(F)F)c3)[C@@H]2c2ccc(CO)cc2)cc1,-0.47

row,Structure (SMILES),z-score
1,CCOC(=O)C1=C[C@@H](C(C)(C)C)N(S(=O)(=O)c2ccc(C)cc2)[C@H]1c1ccc(F)cc1,-1.55
2,COc1cc2c(cc1OC)CN(C(=O)[C@H]1[C@@H]3C(=O)O[C@@H](c4ccccc4)[C@@H](c4ccccc4)N3[C@@H](c3ccc(O)cc3)[C@]13C(=O)Nc1ccccc13)CC2,-0.723
3,COC(=O)C(CC#Cc1ccc2c(c1)[C@]1(C(=O)N2)[C@H](c2ccc(OCCO)cc2)N2[C@H](c3ccccc3)[C@H](c3ccccc3)OC(=O)[C@H]2[C@@H]1C(=O)Nc1nc2ccccc2s1)C(=O)OC,-2.56
4,COCCOC(=O)N1C(=O)[C@@]2(c3cc(C#CCCO)ccc31)[C@H](C(=O)N1CCCCCCC1)[C@H]1C(=O)O[C@H](c3ccccc3)[C@H](c3ccccc3)N1[C@@H]2c1ccc(OCCO)cc1,-0.284
5,C[N+](C)(C)CCCCCCNC(=O)[C@@H]1C[C@@H]2C(=O)N[C@@H](Cc3ccccc3)C(=O)N2[C@@H]1c1cccc(OCCO)c1,0.653
6,CC(=O)n1cc(C(O)C2C=CC3C(=O)N(c4ccccc4)C(=O)C3N2Nc2ccc([N+](=O)[O-])cc2)c2ccccc21 (stereo not given),-1.53
7,COC(=O)[C@]1(CCC(=O)OC(C)(C)C)N=C(c2ccc(OCCCO)cc2)O[C@@H]1c1ccccc1CN=[N+]=[N-],-3.55
8,CC1CC/C=C\[C@H]2OC34C=CCN(Cc5ccccc5)C(=O)[C@H]3N(CCCO)C(=O)[C@@H]4C2C(=O)O1 (stereo not given in full),-0.142
9,C=CC(=C)[C@H]1Oc2ccccc2S(=O)(=O)N2CCC[C@@H]12,-0.391
10,COCCOC(=O)N1C(=O)[C@@]2(c3cc(C#CC4(O)CCCCCC4)ccc31)[C@H](c1ccc(OCCO)cc1)N1[C@H](c3ccccc3)[C@H](c3ccccc3)OC(=O)[C@H]1[C@@H]2C(=O)N1CCN(c2ncccn2)CC1,-0.373
11,COc1ccc(CCNC(=O)[C@@]2(C)c3ccccc3C(=O)N(C(C)C)[C@H]2c2ccc(CO)cc2)cc1,-1.35
12,CC1(C)C2C=C(C(O)C3C=CC4C(=O)NC(=O)C4N3Nc3ccc(Cl)cc3Cl)C[C@@H]1C2 (stereo not given in full),-3.73
13,O=C1N(Cc2ccccc2)c2ccccc2[C@@H]2OC(c3ccc(OCCCO)cc3)=N[C@]12CCS(=O)(=O)c1ccccc1,-0.527
14,COc1cc(COC(C)=O)ccc1OC(C)=O,-0.0098
15,O=C(OCc1ccccc1)C1=CCC2c3[nH]c4ccccc4c3C(=O)C1N2S(=O)(=O)c1ccccc1[N+](=O)[O-] (stereo not given),-0.624
16,O=C(NC1CC1)[C@@H]1c2ccccc2C(=O)N(Cc2ccccc2Cl)[C@H]1c1ccc(CO)cc1,-0.867
17,C[N+](C)(C)CCCCNC(=O)[C@H]1C[C@H]2C(=O)N3CCC[C@H]3C(=O)N2[C@H]1c1cccc(OCCO)c1,0.129

# Source: PubChem BioAssay
